# In PubChem BioAssay AID1626 (SRMLSC, 2009):
# About 2,000 (0.91%) of roughly 220,000 compounds were called active. Not shown: some 2% with an inconclusive outcome. Rule as the data show it: inconclusive = inhibition above about 80% without an active follow-up result; inactive = below that; test concentration not stated here. Not all results are given here. Results with a measured potency or affinity are listed apart.
# Test: M. tuberculosis H37Rv growth inhibitors, H37Rv strain (AID 1626);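 also: bacteria incubated seven days before Alamar blue readout; 0% = bacteria only wells and 100% = bacteria with antibiotic wells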
# Conditions: stronger effect = higher value, concentration not given here
row,Compound,inhibition
1,CC(C)N1CCN(Cc2nc3c(s2)CCCC3)CC1CCO (centres undefined),-2.24% (inactive)
2,COc1cc([C@@H]2c3cc4c(cc3[C@@H](NC3CCN(Cc5ccccc5)CC3)[C@H]3COC(=O)[C@H]23)OCO4)cc(OC)c1O,51.2% (inactive)
3,CC1=C(C(=O)OCc2ccc(C)cc2)C(c2ccc(O)c([N+](=O)[O-])c2)NC(=O)N1 (centres undefined),-1.03% (inactive)
4,COc1ccc(S(=O)(=O)N(CC(=O)NCC2CCCO2)c2ccccc2)cc1OC (centres undefined),-6.11% (inactive)
5,Cc1cc(-c2ccc(Cl)cc2Cl)c(C#N)c(=O)[nH]1,-3.23% (inactive)
6,Cc1ncn2cc(-c3ccc(Cl)cc3Cl)[nH]c(=O)c12,11.2% (inactive)
7,O=c1[nH]c(=O)n(-c2ccccc2)c2c1C(C(F)(F)F)(C(F)(F)F)N=C(CCC1CCCCC1)N2,-0.92% (inactive)
8,Cc1nc(N2CCCCC2)c2c(C)c(C(=O)Nc3ccccc3C(F)(F)F)sc2n1,1.26% (inactive)
9,Cc1nc(N2CCN(c3ccccn3)CC2)c2c(C)c(C(=O)Nc3ccc(F)cc3F)sc2n1,79.3% (inactive)
10,Cc1nc(N2CCOCC2)c2c(C)c(C(=O)Nc3ccc(F)cc3F)sc2n1,-1.7% (inactive)
11,Cc1nc(N2CCOCC2)c2c(C)c(C(=O)Nc3ccccc3Cl)sc2n1,0.57% (inactive)
12,CCN=C1NN=C(c2cc(C)n(Cc3ccco3)c2C)CS1,8.94% (inactive)
13,CCN(CCCNC(=O)CN(C)S(=O)(=O)c1ccc2c(c1)CCC(=O)N2)c1cccc(C)c1,-2.39% (inactive)
14,O=C(COC(=O)C1CCN(S(=O)(=O)c2cccs2)CC1)Nc1ccccc1Br,-7.27% (inactive)
15,O=c1[nH]c2ccccc2n1CCCN1CCCCC1,-2.47% (inactive)
16,CCCCn1c(=O)[nH]c2ccccc21,3.85% (inactive)
17,O=C(Nc1cccc(Cl)c1)/C(=C\c1cccnc1)NC(=O)c1ccco1,2.59% (inactive)
18,Cc1ccc(OCCNC(=O)c2cccc(Oc3ccc(C(F)(F)F)cc3[N+](=O)[O-])c2)cc1,1.39% (inactive)
19,Oc1ccc2ccccc2c1CN1CCCC1,12.7% (inactive)
20,CN1CCN(Cc2c(O)ccc3cc(Br)ccc23)CC1,21% (inactive)
21,Cc1ccc2c(c1)C1CN(C)CCC1N2C(=O)c1cn(-c2ccccc2)nc1-c1ccccc1 (centres undefined),10.5% (inactive)
22,CC(=O)Nc1ccc(C(=O)NCC(=O)OCc2c(F)cccc2Cl)cc1,-1.08% (inactive)
23,O=C(CNC(=O)c1ccc(-c2ccccc2)cc1)OCc1c(Cl)cccc1Cl,-1.9% (inactive)
24,COc1ccc(N(C(=O)c2ccco2)C(C(=O)NC2CCCC2)c2ccc(N(C)C)cc2)cc1 (centres undefined),-10.8% (inactive)
